# Results reported in PubChem BioAssay (NCATS).
# Unmarked numbers belong to inactive results. Records with an inconclusive call do not appear. The source made the active and inactive calls. Unless noted, the call rests on the fitted dose curve; in most records, active means well fitted curve in the direction sought with a large enough effect; inconclusive means small, poorly fitted or top-dose-only effect, or another doubt; inactive means no such curve, though single readings can be large; an effect the other way counts as inactive or inconclusive.
# Key:
# [1] = target: Cytochrome P450 2C9 (Homo sapiens) (UniProt P11712); test: qHTS Assay for Inhibitors and Substrates of Cytochrome P450 2C9 (AID 883); further: nearly all actives have a fitted effect of over 60% in size; further: potency means the concentration at half of the fitted maximal effect; on activity change, negative = inhibition: on the % scale 0 is the no-effect control and ±100 the full control effect
# Chain of Cytochrome P450 2C9 (Homo sapiens) (P11712 whole entry, looked up): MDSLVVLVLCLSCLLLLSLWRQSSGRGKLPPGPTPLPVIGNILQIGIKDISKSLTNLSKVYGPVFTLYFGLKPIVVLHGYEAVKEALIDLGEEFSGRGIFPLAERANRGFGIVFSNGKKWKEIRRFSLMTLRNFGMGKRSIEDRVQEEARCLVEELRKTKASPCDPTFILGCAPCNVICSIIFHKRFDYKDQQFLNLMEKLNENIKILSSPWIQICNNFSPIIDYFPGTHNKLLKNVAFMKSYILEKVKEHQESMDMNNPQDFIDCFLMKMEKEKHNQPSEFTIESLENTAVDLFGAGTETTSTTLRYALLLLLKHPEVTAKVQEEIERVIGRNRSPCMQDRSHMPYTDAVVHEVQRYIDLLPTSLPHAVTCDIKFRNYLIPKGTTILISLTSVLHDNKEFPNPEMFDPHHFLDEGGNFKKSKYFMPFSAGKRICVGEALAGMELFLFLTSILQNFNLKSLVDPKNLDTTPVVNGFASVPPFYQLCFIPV
# Procedure, shortened: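 Turnover of Luciferin-H (100uM, KM) by 10nM human CYP2C9 was measured over 60 min at 37C with NADPH regeneration; inhibitors and some substrates reduce luminescence. Data normalized to sulphaphenazole 57uM.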
# [2] = qHTS Assay for Identification of Small Molecule Agonists for Hypoxia Response Element Signaling Pathway (AID 914; active means well fitted activation curve with a large enough effect in the signal ratio, with a control signal flat, not every such curve was filed as active; the % refers to the signal ratio; further: potency means the concentration at half of the fitted maximal effect; on activation: % of control where 0% means no effect); conditions: ME-180 (cervical carcinoma) HRE-bla reporter, beta-lactamase ratio, CoCl2, 17 h; activation: hits give high values
# Procedure, shortened: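 HRE-bla ME-180 assay for agonist-like enhancement of an EC50 CoCl2 stimulus: 17 h at 37 degrees Celsius, CCF4 for 2.5 h, ratiometric 460/530 nm signal converted to %Activity and fitted to AC50.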
# [3] = target: Cytochrome P450 3A4 (Homo sapiens) (UniProt P08684); test: qHTS Assay for Inhibitors and Substrates of Cytochrome P450 3A4 (AID 884); further: nearly all actives have a fitted effect of over 50% in size; further: potency means the concentration at half of the fitted maximal effect; on activity change, negative = inhibition: series mostly up to about 57 µM; on the % scale 0 is the no-effect control and ±100 the full control effect
# Chain of Cytochrome P450 3A4 (Homo sapiens) (P08684 whole entry, looked up): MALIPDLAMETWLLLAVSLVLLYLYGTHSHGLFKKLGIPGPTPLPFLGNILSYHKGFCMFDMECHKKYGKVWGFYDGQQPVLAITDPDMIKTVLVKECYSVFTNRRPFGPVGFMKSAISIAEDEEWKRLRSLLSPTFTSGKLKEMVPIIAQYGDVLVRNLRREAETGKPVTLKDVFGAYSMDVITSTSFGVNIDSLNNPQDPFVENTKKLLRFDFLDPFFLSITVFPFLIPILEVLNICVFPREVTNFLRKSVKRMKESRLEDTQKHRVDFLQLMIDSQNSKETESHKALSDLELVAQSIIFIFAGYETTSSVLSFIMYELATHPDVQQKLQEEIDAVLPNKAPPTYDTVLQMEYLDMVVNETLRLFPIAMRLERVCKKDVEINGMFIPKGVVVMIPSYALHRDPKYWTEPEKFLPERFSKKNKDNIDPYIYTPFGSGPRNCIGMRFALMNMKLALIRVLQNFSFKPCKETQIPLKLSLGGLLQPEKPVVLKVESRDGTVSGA
# Procedure, shortened: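 Luminescent readout of luciferin produced by CYP3A4 (20 nM) dealkylation of Luciferin-PPXE, 25 uM (its KM). NADPH-driven reaction ran 60 min at RT after 10 min compound preincubation; data scaled to 57 uM ketoconazole as 100% inhibition.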
# [4] = target: Cytochrome P450 2C19 (Homo sapiens) (UniProt P33261); test: qHTS Assay for Inhibitors and Substrates of Cytochrome P450 2C19 (AID 899); further: nearly all actives have a fitted effect of over 60% in size; further: potency means the concentration at half of the fitted maximal effect
# Chain of Cytochrome P450 2C19 (Homo sapiens) (P33261 whole entry, looked up): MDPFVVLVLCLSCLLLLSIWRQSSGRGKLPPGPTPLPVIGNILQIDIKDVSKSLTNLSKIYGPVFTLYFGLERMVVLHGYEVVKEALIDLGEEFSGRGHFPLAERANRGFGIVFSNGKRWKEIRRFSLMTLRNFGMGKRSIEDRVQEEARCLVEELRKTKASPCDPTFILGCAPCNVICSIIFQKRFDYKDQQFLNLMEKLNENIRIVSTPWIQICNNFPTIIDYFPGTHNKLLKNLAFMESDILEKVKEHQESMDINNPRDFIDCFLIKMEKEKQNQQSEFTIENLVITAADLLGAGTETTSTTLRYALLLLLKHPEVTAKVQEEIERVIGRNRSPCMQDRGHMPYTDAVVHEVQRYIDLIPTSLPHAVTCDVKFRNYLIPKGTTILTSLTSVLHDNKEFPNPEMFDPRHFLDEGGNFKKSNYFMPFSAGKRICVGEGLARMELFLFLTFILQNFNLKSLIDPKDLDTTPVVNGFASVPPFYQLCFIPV
# Procedure, shortened: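 Reactions contain 5nM enzyme, 10uM Luciferin-H EGE (KM) and 50mM KPO4; compound preincubates 10 min at 37C, NADPH regeneration starts turnover for 60 min. Luminescence after detection reagent gives activity.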
# [5] = target: Cytochrome P450 2D6 (Homo sapiens) (UniProt P10635); test: qHTS Assay for Inhibitors and Substrates of Cytochrome P450 2D6 (AID 891); further: potency means the concentration at half of the fitted maximal effect; nearly all actives have a fitted effect of over 60% in size
# Chain of Cytochrome P450 2D6 (Homo sapiens) (P10635 whole entry, looked up): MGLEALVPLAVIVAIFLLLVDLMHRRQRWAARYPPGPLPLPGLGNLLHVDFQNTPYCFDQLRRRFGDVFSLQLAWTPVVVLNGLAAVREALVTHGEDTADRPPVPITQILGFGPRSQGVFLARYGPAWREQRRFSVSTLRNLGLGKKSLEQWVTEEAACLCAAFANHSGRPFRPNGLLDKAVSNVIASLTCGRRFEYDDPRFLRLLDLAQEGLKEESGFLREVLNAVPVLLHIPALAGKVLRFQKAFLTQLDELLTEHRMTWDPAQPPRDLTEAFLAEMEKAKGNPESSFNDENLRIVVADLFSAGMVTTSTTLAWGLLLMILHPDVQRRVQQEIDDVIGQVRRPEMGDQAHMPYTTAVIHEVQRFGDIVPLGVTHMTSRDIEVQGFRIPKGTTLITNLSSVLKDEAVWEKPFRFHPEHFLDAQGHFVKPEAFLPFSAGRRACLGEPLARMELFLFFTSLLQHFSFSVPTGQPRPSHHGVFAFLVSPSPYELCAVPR
# Procedure, shortened: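 Luminescent read-out of luciferin formed by 5 nM human CYP2D6 demethylating 30 uM Luciferin-ME EGE (Km level) over 60 min at room temperature after NADPH regeneration addition. Data normalized to full inhibition by 1.43 uM quinidine.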
# [6] = target: Tyrosyl-DNA phosphodiesterase 1 (Homo sapiens) (UniProt Q9NUW8); test: Confirmation Assay for Inhibitors of Tyrosyl-DNA Phosphodiesterase (TDP1) (AID 489007); conditions: recombinant human TDP1 enzymatic activity, dose-response; further: potency means the concentration at half of the fitted maximal effect; nearly all actives have a fitted effect of over 40% in size
# Chain of Tyrosyl-DNA phosphodiesterase 1 (Homo sapiens) (Q9NUW8 whole entry, looked up): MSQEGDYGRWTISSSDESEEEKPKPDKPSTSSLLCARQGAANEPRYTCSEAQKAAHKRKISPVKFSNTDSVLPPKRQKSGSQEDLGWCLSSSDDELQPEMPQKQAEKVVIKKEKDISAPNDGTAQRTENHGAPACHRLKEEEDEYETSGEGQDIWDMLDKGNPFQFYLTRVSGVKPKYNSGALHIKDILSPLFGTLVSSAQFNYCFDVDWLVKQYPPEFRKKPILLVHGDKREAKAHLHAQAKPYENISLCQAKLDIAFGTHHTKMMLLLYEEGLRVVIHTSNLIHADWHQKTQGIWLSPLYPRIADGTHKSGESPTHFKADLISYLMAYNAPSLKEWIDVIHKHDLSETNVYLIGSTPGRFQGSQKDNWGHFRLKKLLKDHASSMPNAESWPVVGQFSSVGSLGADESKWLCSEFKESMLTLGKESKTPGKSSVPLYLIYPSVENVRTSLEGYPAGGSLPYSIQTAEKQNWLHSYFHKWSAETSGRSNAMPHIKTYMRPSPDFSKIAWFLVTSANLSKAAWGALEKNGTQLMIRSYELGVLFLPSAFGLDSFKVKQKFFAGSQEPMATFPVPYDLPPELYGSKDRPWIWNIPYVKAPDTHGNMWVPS
# Procedure, shortened: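 AlphaScreen read-out: streptavidin donor and anti-FITC acceptor beads (10 ug/ml) bind intact substrate, so Tdp1 removal of tyrosine-FITC lowers signal. Enzyme 1 nM, substrate 15 nM, 5 min reaction at room temperature after 15 min compound preincubation.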
# [7] = target: Dual specificity protein kinase CLK4 (Homo sapiens) (UniProt Q9HAZ1); test: qHTS Assay for Inhibitors of CDC-like Kinase 4 (Kinase-Glo Assay) (AID 1770); further: nearly all actives have a fitted effect of over 65% in size; further: potency means the concentration at half of the fitted maximal effect
# Chain of Dual specificity protein kinase CLK4 (Homo sapiens) (Q9HAZ1 whole entry, looked up): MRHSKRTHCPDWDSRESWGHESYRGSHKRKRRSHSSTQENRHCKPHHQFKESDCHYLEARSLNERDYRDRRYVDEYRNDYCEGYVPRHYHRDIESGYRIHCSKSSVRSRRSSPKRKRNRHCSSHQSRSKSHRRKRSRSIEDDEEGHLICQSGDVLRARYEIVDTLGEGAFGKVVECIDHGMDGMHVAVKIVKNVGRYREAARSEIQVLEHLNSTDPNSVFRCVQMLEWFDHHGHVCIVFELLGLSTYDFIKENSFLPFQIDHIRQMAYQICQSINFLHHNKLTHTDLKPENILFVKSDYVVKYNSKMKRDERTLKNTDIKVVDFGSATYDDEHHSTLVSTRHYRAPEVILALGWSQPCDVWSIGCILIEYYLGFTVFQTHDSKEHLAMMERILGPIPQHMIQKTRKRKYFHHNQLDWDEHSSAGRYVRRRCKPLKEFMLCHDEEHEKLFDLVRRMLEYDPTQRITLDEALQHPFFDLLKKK
# Procedure, shortened: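 Inhibition was judged from remaining ATP, measured by Ultra-Glo luciferase bioluminescence after Clk4 (25 nM) had acted on RS peptide at 1 uM ATP for 4.5 hours, room temperature.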
# [8] = target: Dual specificity protein kinase CLK4 (Homo sapiens) (UniProt Q9HAZ1); test: qHTS Assay for Inhibitors of CDC-like Kinase 4 (ADP-Glo Assay) (AID 1771); further: nearly all actives have a fitted effect of over 70% in size; further: potency means the concentration at half of the fitted maximal effect; on activity change, negative = inhibition: on the % scale 0 is the no-effect control and ±100 the full control effect
# Procedure, shortened: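 25 nM Clk4, 100 uM RS peptide, 1 uM ATP (final); 2 mM MgCl2, 0.5 mM EGTA, 2.5 mM DTT, 0.01% Triton X-100; 1 hr RT. ADP-Glo readout: ATP depletion 45 min, conversion/luciferase 30 min, luminescence.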
# [9] = target: DNA dC->dU-editing enzyme APOBEC-3G (Homo sapiens) (UniProt Q9HC16); test: qHTS for inhibitors of Vif-A3G interactions: Validation (AID 588379); further: 0% is about no effect
# Chain of DNA dC->dU-editing enzyme APOBEC-3G (Homo sapiens) (Q9HC16 whole entry, looked up): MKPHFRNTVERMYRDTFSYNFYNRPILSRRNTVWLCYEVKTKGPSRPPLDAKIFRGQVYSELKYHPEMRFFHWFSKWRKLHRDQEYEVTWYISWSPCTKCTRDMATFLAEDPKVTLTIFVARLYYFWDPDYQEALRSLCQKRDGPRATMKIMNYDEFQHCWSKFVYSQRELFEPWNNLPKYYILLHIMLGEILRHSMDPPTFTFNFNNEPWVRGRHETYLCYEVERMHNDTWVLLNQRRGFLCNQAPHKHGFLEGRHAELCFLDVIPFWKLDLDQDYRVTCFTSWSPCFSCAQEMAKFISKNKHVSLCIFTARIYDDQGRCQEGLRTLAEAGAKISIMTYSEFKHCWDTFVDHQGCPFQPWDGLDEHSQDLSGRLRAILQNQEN
# Procedure, shortened: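 Yellow fluorescence (Ex 488, Em 500-530) of Vif-coexpressing HeLa A3G-eYFP cells, scanned by Acumen cytometer, reports blocked A3G degradation. Cells plated at 700/well overnight at 37 deg C before compound addition, then a further overnight compound incubation at 37 deg C.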
smiles,measurement,setting,value
O=C(c1cc(C(F)(F)F)cc(C(F)(F)F)c1)N1CCC2(CC1)CN(c1ccncc1)C2,Potency,[1],3.98 µM (active)
O=c1c(-c2ccc(F)cc2)nc2cnc(N3CCOCC3)nc2n1-c1ccccc1,Potency,[2],1.26 µM (active)
Cc1noc(C)c1-c1nc(N2CCOCC2)c2ccccc2n1,Potency,[3],6.31 µM (active)
FC(F)(F)c1ccccc1-c1cncnc1Nc1ccccc1,Potency,[3],0.501 µM (active)
same,Potency,[4],7.94 µM (active)
O=C(c1ccco1)N1CCC2(CC1)CCN(C(c1ccccc1)c1ccccc1)CC2,Potency,[3],inactive
Cc1ccccc1-c1nc(NCc2cccnc2)c2ccccc2n1,Potency,[3],0.501 µM (active)
O=C(c1cccc(F)c1)N1CCC2(CC1)CCN(c1ccncc1)CC2,Potency,[3],inactive
CN(C)c1ccc(-c2nc(N(C)C)c3ccccc3n2)cc1,"activity change, negative = inhibition",[1],118% [at 2.29 µM]
same,Potency,[5],7.94 µM (active)
Cn1cccc1C(=O)N1CCC2(CCCN(Cc3ccncc3)C2)CC1,Potency,[1],1.58 µM (active)
c1nc(NCCN2CCOCC2)c2cc(-c3ccc4c(c3)OCO4)ccc2n1,Potency,[3],5.01 µM (active)
CN(C)C(=O)c1ccc(-c2cncnc2NCc2cccs2)cc1,Potency,[3],3.16 µM (active)
same,Potency,[6],1.78 µM (active)
Cc1cnc(CNc2nc(-c3ccc(N(C)C)cc3)nc3ccccc23)cn1,Potency,[3],5.01 µM (active)
Cc1cnc(CNc2ncnc3ccc(-c4ccccc4CN(C)C)cc23)cn1,"activity change, negative = inhibition",[1],39% [at 2.29 µM]
same,Potency,[5],2.51 µM (active)
FC(F)(F)c1ccccc1-c1nccc(NCc2ccccc2)n1,Potency,[4],6.31 µM (active)
COc1ccc(-n2c(=O)c(-c3ccc(Cl)cc3)nc3cnc(N(C)C)nc32)cc1,Potency,[2],3.16 µM (active)
same,Potency,[7],inactive
same,Potency,[8],inactive
COc1cccc(Cn2c(=O)c(-c3ccc(F)cc3)nc3cnc(N4CCOCC4)nc32)c1,Potency,[4],inactive
same,Potency,[2],3.16 µM (active)
same,Potency,[7],inactive
same,Potency,[8],inactive
N[C@H](C(=O)O)c1ccc(O)c(C(=O)O)c1,Potency,[4],inactive
same,outcome,[9],inactive
COc1ccc(Oc2ncc3nc(-c4ccc(F)cc4)c(=O)n(C)c3n2)cc1,Potency,[3],3.98 µM (active)
same,activation,[2],16.5%
Cc1ccccc1-c1nc(N(C)Cc2ccco2)c2ccccc2n1,Potency,[5],3.16 µM (active)
same,Potency,[7],20 µM (active)
same,Potency,[8],28.2 µM (active)
O=C(c1cnccn1)N1CCC2(CC1)CN(c1ccccn1)C2,Potency,[3],inactive
N#CCCn1c(=O)c(-c2cccs2)nc2cnc(N3CCOCC3)nc21,activation,[2],21.6%
same,Potency,[7],inactive
same,Potency,[8],inactive
Clc1cccc2c1CN(C1=NCCN1)C2,outcome,[9],inactive
CCCCCCCCCCCCCC(=O)O[C@H](CC(=O)O)C[N+](C)(C)C,outcome,[9],inactive
COc1ccccc1CNc1nc(-c2ccc3c(c2)OCO3)nc2ccccc12,Potency,[3],1.26 µM (active)
same,Potency,[4],3.16 µM (active)
same,Potency,[7],inactive
CS(=O)(=O)c1ccc(Cn2c3c(c4cc(F)cc(F)c42)CCC[C@H]3CC(=O)O)cc1,Potency,[1],inactive
same,outcome,[9],inactive
O=C(O)c1cc(=O)c2cccc(O)c2[nH]1,Potency,[3],inactive
COc1ccc(CNc2cc(-c3ccccc3C)ncn2)c(OC)c1,activation,[2],2.85%
same,Potency,[7],inactive
Cc1cc(OC(=O)c2c(C)cc(O)cc2O)cc(O)c1C(=O)O,Potency,[3],12.6 µM (active)
CS(=O)(=O)Nc1cccc(-c2ccc3ncnc(NCc4cccnc4)c3c2)c1,Potency,[3],0.398 µM (active)
same,Potency,[4],0.0501 µM (active)
same,activation,[2],-27.3%
COc1ccc(CNc2ncnc3ccc(-c4c(C)noc4C)cc23)c(OC)c1,Potency,[3],3.16 µM (active)
same,Potency,[2],2 µM (active)
same,Potency,[7],10 µM (active)
same,Potency,[8],15.8 µM (active)
O=c1c(-c2cc(F)cc(F)c2)nc2cncnc2n1Cc1ccccc1Cl,Potency,[1],3.98 µM (active)
same,Potency,[4],1.58 µM (active)
same,Potency,[7],inactive
same,Potency,[8],inactive
CN(C)c1ncc2nc(-c3ccc(F)cc3)c(=O)n(-c3ccccc3)c2n1,Potency,[7],inactive
COc1cccc(Nc2ncc3nc(-c4cn(C)c5ccccc45)c(=O)n(C[C@H]4CCCO4)c3n2)c1,Potency,[1],inactive
same,Potency,[7],inactive
same,Potency,[8],inactive
COc1cc(C)c2c(c1C=O)Oc1c(c(C)c(O)c3c1C(O)OC3=O)OC2=O (stereo not given),Potency,[3],12.6 µM (active)
CN(C)Cc1ccccc1-c1nccc(NCc2cccs2)n1,Potency,[5],1.58 µM (active)
COCC(=O)N1CCC2(CC1)CCN(C(=O)NC(C)C)CC2,activation,[2],-5.43%
